Test [1] in a line: qHTS of pediatric cancer cell lines to identify multiple opportunities for drug repurposing: Primary screen for U-2 OS cells (AID 1347096). Note: nearly all actives have a fitted effect of over 50% in size. The method, boiled down: (§1)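 Viability after 48 h compound treatment at 37C, 500-1,000 cells/well, read as ATP luminescence with CellTiter-Glo. Primary screens used 11-point (MIPE, 0.78 nM-46 µM) or 8-point (NPC, 0.59 nM-46 µM) final concentrations; follow-up screens used 11-point dilutions.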
A general note: qHTS replaces the single test concentration by a dilution series.

A short description of test [2]: qHTS of pediatric cancer cell lines to identify multiple opportunities for drug repurposing: Primary screen for Saos-2 cells (AID 1347097). Note: nearly all actives have a fitted effect of over 40% in size. Note: potency is the fitted concentration of half-maximal effect. The method, boiled down: (§2)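 Cells plated at 500-1,000/well in growth medium, compounds added after 5 h. MIPE tested at 11 points (from 0.78 nM), NPC at 8 points (from 0.59 nM). CellTiter-Glo luminescence after 48 h; concentration-response curves from primary screen.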

The nature of test [3]: qHTS of pediatric cancer cell lines to identify multiple opportunities for drug repurposing: Primary screen for SK-N-SH cells (AID 1347098). Note: nearly all actives have a fitted effect of over 65% in size. Note: potency is the fitted concentration of half-maximal effect. The method, boiled down:
(§3)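 Cells (500-1,000/well) rested 5 h, then received compounds for 48 h; metabolically active cells were measured by CellTiter-Glo luminescence. Final concentrations spanned up to 46 µM (MIPE, 11-point) or 0.59 nM-46 µM (NPC, 8-point) in primary screens, 11-point in follow-ups.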

A short description of test [4]: qHTS of pediatric cancer cell lines to identify multiple opportunities for drug repurposing: Primary screen for NB1643 cells (AID 1347099). Note: nearly all actives have a fitted effect of over 50% in size. The method, boiled down: as §2
Test [5] is described as follows: qHTS of pediatric cancer cell lines to identify multiple opportunities for drug repurposing: Primary screen for LAN-5 cells (AID 1347100). Note: potency is the fitted concentration of half-maximal effect. The method, boiled down: as §1
Test [6] can be described thus: qHTS of pediatric cancer cell lines to identify multiple opportunities for drug repurposing: Primary screen for BT-12 cells (AID 1347101). Note: nearly all actives have a fitted effect of over 25% in size. The method, boiled down: as §3
A short description of test [7]: qHTS of pediatric cancer cell lines to identify multiple opportunities for drug repurposing: Primary screen for Rh18 cells (AID 1347102). Note: nearly all actives have a fitted effect of over 65% in size. The method, boiled down: as §1
Test [8] can be described thus: qHTS of pediatric cancer cell lines to identify multiple opportunities for drug repurposing: Primary screen for RD cells (AID 1347104). Note: nearly all actives have a fitted effect of over 55% in size. Note: potency is the fitted concentration of half-maximal effect. The method, boiled down:
as §2

A short description of test [9]: qHTS of pediatric cancer cell lines to identify multiple opportunities for drug repurposing: Primary screen for MG 63 (6-TG R) cells (AID 1347105). Note: nearly all actives have a fitted effect of over 50% in size. Note: potency is the fitted concentration of half-maximal effect. The method, boiled down:
as §2

Test [10] in a line: qHTS of pediatric cancer cell lines to identify multiple opportunities for drug repurposing: Primary screen for OHS-50 cells (AID 1347103). Note: nearly all actives have a fitted effect of over 40% in size. Note: potency is the fitted concentration of half-maximal effect. The method, boiled down: as §3

The record followed here is PubChem BioAssay (NCATS).

Records with an inconclusive call do not appear. Activity calls are given as the source filed them. Calls come from the whole dose curve; as a rule, active = well fitted curve in the direction sought with a large enough effect; inconclusive = small, poorly fitted or top-dose-only effect, or another doubt; inactive = no such curve, though single readings can be large; an effect the other way counts as inactive or inconclusive.

In the case of `CN(C)CCN1C(=O)c2ccccc2N(C)c2ccccc21`, the Potency result in test [1], in test [2], in test [3], in [4], in [5] and in [6] was “inactive” in each case. Further, the Potency entry in test [7], in test [8] and in test [9] was “inactive” in each case.
For the molecule `Oc1ccccc1C=NCc1ccccc1`, the Potency entry in [1], in [2], in test [3], in test [4], in test [5] and in test [6] was “inactive” in each case. The Potency entry in [7], in test [8] and in test [9] was “inactive” throughout.
In the case of `CCOC(=O)C(C#N)=C(c1ccccc1)c1ccccc1`, the Potency result in [1], in [2], in test [3], in [4], in test [5] and in test [6] was “inactive” in each case. For the same molecule, the Potency result in test [7], in test [8] and in test [9] was “inactive” each time.
As for `O=C(CN1CCN(Cc2ccc3c(c2)OCO3)CC1)N1c2ccccc2Sc2ccccc21`, the Potency entry in [1], in test [2], in test [3], in [4], in test [5] and in [6] was “inactive” in each case. For the same molecule, the Potency result in test [7], in [8] and in test [9] was “inactive” each time.
Take `O=C1c2cccc3c2[C@H](CCC3)CN1[C@@H]1CN2CCC1CC2`: the Potency entry in test [1], in [2], in [3], in test [4], in [5] and in [6] was “inactive” each time. Moreover, the Potency entry in test [7], in test [8] and in test [9] was “inactive” each time.
Take `O=S(c1cc(Cl)cc(Cl)c1O)c1cc(Cl)cc(Cl)c1O`: the Potency entry in [1], in test [3], in test [4], in test [5], in test [6] and in [7] was “inactive” each time. In addition, the Potency entry in [10], in [8] and in test [9] was “inactive” each time. Besides, in [2], the Potency is 16.8 µM (active).
As for `Cn1c(=O)c2[nH]c(Br)nc2n(C)c1=O`, the Potency result in test [1], in [2], in [3], in test [4], in test [5] and in [6] was “inactive” in each case. Further, the Potency result in test [7] and in test [8] was “inactive” in each case.
With `C=C[C@@]1(C)CC(=O)[C@]2(O)[C@@]3(C)[C@@H](O)CCC(C)(C)[C@@H]3[C@H](O)[C@H](OC(C)=O)[C@@]2(C)O1`, the Potency result in test [1], in test [2], in test [3], in [4], in test [5] and in [6] was “inactive” throughout. Besides, the Potency result in test [7], in [8] and in test [9] was “inactive” in each case.
`CC1(C)OC[C@@H]2O[C@@]3(C(=O)O)OC(C)(C)O[C@H]3[C@@H]2O1`: the Potency entry in test [1], in test [2], in test [3], in test [4], in test [5] and in [6] was “inactive” in each case. The Potency result in test [7], in [8] and in test [9] was “inactive” each time.
As to `CC(=O)Nc1ccc(OCC(O)CNC(C)C)cc1` (stereo not drawn), the Potency entry in test [1], in test [2], in test [5], in [6], in test [7] and in [10] was “inactive” throughout. Besides, the Potency result in [8] and in test [9] was “inactive” throughout.
As to `CCN(CC)CCOc1ccc2c(c1)C(=O)c1cc(OCCN(CC)CC)ccc1-2`, the Potency result in test [1], in [2] and in [9] was “inactive” in each case. Further, the Potency is 34.4 µM (active) in [3], 23.7 µM (active) in test [5] and 21.1 µM (active) in test [8].
As for `Nc1nc(-c2ccccc2)c(Br)c(=O)[nH]1`, the Potency result in test [1], in [2], in test [4], in [5], in test [6] and in test [7] was “inactive” each time. For the same molecule, the Potency entry in [8] is “inactive”.
Regarding `O=C1[C@H](CC[C@H](O)c2ccc(F)cc2)[C@@H](c2ccc(O)cc2)N1c1ccc(F)cc1`, the Potency entry in test [1], in [2], in test [3], in test [5], in [7] and in [8] was “inactive” in each case. The Potency entry in [9] was “inactive”.
`CCO[C@@H]1O[C@H](C(COCc2ccccc2)OCc2ccccc2)[C@H](OCc2ccccc2)[C@H]1O` (stereo partly drawn): the Potency entry in [1], in [4], in [5] and in test [7] was “inactive” throughout. Further, the Potency is 26.6 µM (active) in [2] and 10.6 µM (active) in test [9].
In the case of `CN(C)CCC[C@@]1(c2ccc(F)cc2)OCc2cc(C#N)ccc21`, the Potency entry in [1], in test [2], in [4], in [5], in test [6] and in [7] was “inactive” in each case. In addition, the Potency result in test [9] is “inactive”.
As for `CCN(CC)CCOc1ccccc1C(=O)CCc1ccccc1`, the Potency entry in [1], in [2], in test [4], in test [5], in test [6] and in test [7] was “inactive” throughout. Also, the Potency result in test [8] and in test [9] was “inactive” each time.
Consider `CC[C@]12CCCN3CCc4c(n(c5ccccc45)C(=O)C1)[C@@H]32`, for which the Potency entry in [1] and in [4] was “inactive” in each case. Also, the Potency in test [2] is 13.3 µM (active); in test [10] it was 27.6 µM (active).
For `Cc1nc(-c2ccc(Cl)cc2)oc1COC(C)(C)C(=O)O`, the Potency result in [1], in test [2], in [4], in test [5], in test [6] and in [7] was “inactive” throughout. Also, the Potency result in [8] and in test [9] was “inactive” each time.
On to `COc1cc(C(=S)N2CCOCC2)ccc1O`, for which the Potency result in [1], in [2], in test [5], in test [6], in test [7] and in test [8] was “inactive” in each case.
Turning to `C#C[C@]1(O)CC[C@H]2[C@@H]3CCc4cc(OC)ccc4[C@H]3CC[C@@]21C`, the Potency result in test [1], in test [2], in test [5], in [6], in test [7] and in test [8] was “inactive” throughout. Also, the Potency entry in test [9] was “inactive”.
Take `CC(=O)OC[C@H]1O[C@@H](n2ncc(=O)[nH]c2=O)[C@H](OC(C)=O)[C@@H]1OC(C)=O`: the Potency entry in test [1], in test [3], in test [7] and in test [9] was “inactive” in each case. Further, in [2], the Potency was 4.22 µM (active).
Regarding `CC(C)Cc1ccc(CC(=O)O)cc1`, the Potency entry in test [1], in test [2], in test [4], in test [5], in [6] and in [7] was “inactive” throughout. Also, the Potency result in [10] and in test [8] was “inactive” throughout.
